# According to PubChem BioAssay (EPA / NIEHS):
# Calls of active or inactive are those of the source. The calls were made as follows: active = hit-call score of the fitted dose curve at least 0.9, where 1 is the maximum; inactive = score below 0.9.
# Columns and labels:
# Conditions in all cases: mRNA level, 48 h; actives raise or lower the signal
# [1] = read-out: 3-Hydroxy-3-Methylglutaryl-CoA Synthase 2 (HMGCS2), HMGCS2 (gene 3158); test: LTEA_HepaRG_HMGCS2: Life Technologies and Expression Analysis (LTEA) Assay for 3-Hydroxy-3-Methylglutaryl-CoA Synthase 2 (HMGCS2) using HepaRG (AID 2283504)
# Method in brief: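 Differentiated human HepaRG cells were exposed in duplicate for 48 h in serum-free induction medium to eight concentrations (top 100 uM, half-log steps, 0.5% DMSO). HMGCS2 mRNA was quantified by TaqMan qRT-PCR, normalised to ACTB, GAPDH and POLR2A, then fitted bidirectionally against DMSO.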
# HGF (gene 3082) = test: LTEA_HepaRG_HGF: Life Technologies and Expression Analysis (LTEA) Assay for Hepatocyte Growth Facto (HGF) using HepaRG (AID 2283505)
# Method in brief: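 Differentiated human HepaRG cells in serum-free induction medium were exposed in duplicate for 48 h to eight concentrations (top 100 uM, half-log steps, 0.5% DMSO). HGF mRNA was quantified by qRT-PCR, normalized to ACTB, GAPDH and POLR2A.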
# [2] = read-out: Insulin Like Growth Factor 1 (IGF1), IGF1 (gene 3479); test: LTEA_HepaRG_IGF1: Life Technologies and Expression Analysis (LTEA) Assay for Insulin Like Growth Factor 1 (IGF1) using HepaRG (AID 2283506)
# Method in brief: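 Endpoint: IGF1 mRNA change by qRT-PCR, housekeeping-normalized, fitted bidirectionally relative to 0.5% DMSO vehicle. Human HepaRG cells were treated 48 h in serum-free induction medium, eight half-log concentrations topping at 100 uM.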
# [3] = read-out: Intercellular Adhesion Molecule 1 (ICAM1), ICAM1 (gene 3383); test: LTEA_HepaRG_ICAM1: Life Technologies and Expression Analysis (LTEA) Assay for Intercellular Adhesion Molecule 1 (ICAM1) using HepaRG (AID 2283507)
# Method in brief: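 Differentiated HepaRG cells in serum-free induction medium were exposed in duplicate for 48 h to eight half-log concentrations up to 100 uM in 0.5% DMSO. Transcript levels were measured by qRT-PCR normalized to ACTB, GAPDH and POLR2A; bidirectional fits relative to DMSO.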
# [4] = read-out: Insulin-like growth factor-binding protein 1 (IGFBP1), IGFBP1 (gene 3484); test: LTEA_HepaRG_IGFBP1: Life Technologies and Expression Analysis (LTEA) Assay for Insulin-like growth factor-binding protein 1 (IGFBP1) using HepaRG (AID 2283508)
# Method in brief: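 Differentiated human HepaRG cells in serum-free induction medium were exposed in duplicate for 48 h to eight concentrations, top 100 uM with half-log dilutions, in 0.5% DMSO. Transcript levels came from qRT-PCR normalised to ACTB, GAPDH and POLR2A, fitted bidirectionally against DMSO.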
# [5] = read-out: Interleukin 6 (IL6), IL6 (gene 3569); test: LTEA_HepaRG_IL6: Life Technologies and Expression Analysis (LTEA) Assay for Interleukin 6 (IL6) using HepaRG (AID 2283509)
# Method in brief: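 qRT-PCR read-out of IL6 transcript, normalized to three housekeeping genes, after 48 h chemical exposure of HepaRG cells; 8-point half-log series, top 100 uM, 0.5% DMSO vehicle. Bidirectional curve fitting against DMSO baseline.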
# [6] = read-out: Interleukin 6 Receptor (IL6R), IL6R (gene 3570); test: LTEA_HepaRG_IL6R: Life Technologies and Expression Analysis (LTEA) Assay for Interleukin 6 Receptor (IL6R) using HepaRG (AID 2283510);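 as to AC50: TaqMan qRT-PCR signal normalized to ACTB GAPDH and POLR2A housekeeping genes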
# Method in brief: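 In this HepaRG screen, test chemicals act on cells for 48 h at up to 100 uM (eight half-log points, duplicate wells). IL6R expression is quantified by qRT-PCR after normalization to ACTB, GAPDH and POLR2A, with DMSO as baseline.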
# [7] = read-out: Potassium channel subfamily K member 1 (KCNK1), KCNK1 (gene 3775); test: LTEA_HepaRG_KCNK1: Life Technologies and Expression Analysis (LTEA) Assay for Potassium channel subfamily K member 1 (KCNK1) using HepaRG (AID 2283511)
# Method in brief: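 HepaRG, 48 h exposure, 8-pt half-log series top 100 uM, 0.5% DMSO vehicle, duplicates. Readout: KCNK1 transcript by qRT-PCR (Fluidigm array), housekeeping-normalized; bidirectional curve fit relative to DMSO baseline.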
# [8] = read-out: Keratin 19 (KRT19), KRT19 (gene 3880); test: LTEA_HepaRG_KRT19: Life Technologies and Expression Analysis (LTEA) Assay for Keratin 19 (KRT19) using HepaRG (AID 2283512)
# Method in brief: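 Differentiated human HepaRG cells, plated 48 h, were exposed in duplicate for 48 h in serum-free induction medium to eight half-log concentrations up to 100 uM in 0.5% DMSO. KRT19 mRNA was quantified by qRT-PCR, normalized to ACTB, GAPDH and POLR2A, and fitted bidirectionally versus DMSO.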
# [9] = read-out: JUN Transcription Factor, JUN (gene 3725); test: LTEA_HepaRG_JUN: Life Technologies and Expression Analysis (LTEA) Assay for JUN Transcription Factor using HepaRG (AID 2283513)
# Method in brief: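 Gene-expression endpoint: JUN mRNA (qRT-PCR, normalized to three reference genes) in HepaRG cultures treated 48 h with chemicals, duplicate wells, 100 uM maximum with half-log dilutions; bidirectional fitting relative to 0.5% DMSO.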
SMILES,outcome [1],outcome (HGF (gene 3082)),AC50 [2],outcome [3],AC50 [4],outcome [5],outcome [6],outcome [7],outcome [8],outcome [9],outcome [4],AC50 [1],AC50 [6],AC50 [8],AC50 [3],AC50 [5],AC50 [9]
CCOP(=S)(OCC)Oc1cc(C)nc(C(C)C)n1,inactive,inactive,27.3 µM (active),inactive,19 µM (active),inactive,inactive,inactive,inactive,inactive,,,,,,,
CSc1nnc(C(C)(C)C)c(=O)n1N,inactive,inactive,,inactive,,inactive,inactive,inactive,inactive,inactive,inactive,,,,,,
O=C(O)c1cc(Oc2ccc(C(F)(F)F)cc2Cl)ccc1[N+](=O)[O-],,inactive,,inactive,,inactive,inactive,inactive,inactive,inactive,inactive,50 µM (active),,,,,
CCOP(=S)(OCC)Oc1ccc([N+](=O)[O-])cc1,inactive,inactive,,inactive,,inactive,,,inactive,inactive,inactive,,1.48 µM (active),,,,
C[N+]1(C)CCCCC1,inactive,inactive,,inactive,,inactive,inactive,inactive,inactive,inactive,inactive,,,,,,
CC(=NC#N)N(C)Cc1ccc(Cl)nc1,inactive,inactive,,inactive,,inactive,inactive,inactive,inactive,inactive,inactive,,,,,,
COP(=O)(NC(C)=O)SC (centres undefined),inactive,inactive,,inactive,,inactive,inactive,inactive,inactive,inactive,inactive,,,,,,
COc1cccc(C(=O)NN(C(=O)c2cc(C)cc(C)c2)C(C)(C)C)c1C,inactive,inactive,,inactive,,inactive,inactive,inactive,inactive,inactive,inactive,,,,,,
CCC(CC)Nc1c([N+](=O)[O-])cc(C)c(C)c1[N+](=O)[O-],inactive,inactive,,inactive,,inactive,inactive,inactive,,inactive,inactive,,,50 µM (active),,,
CNC(=O)ON=C(SC)C(=O)N(C)C,inactive,inactive,,inactive,,inactive,inactive,inactive,inactive,inactive,inactive,,,,,,
CC(Oc1cccc(Cl)c1)C(=O)O (centres undefined),inactive,inactive,,inactive,,inactive,inactive,inactive,inactive,inactive,inactive,,,,,,
C#CC(C)(C)NC(=O)c1cc(Cl)cc(Cl)c1,inactive,inactive,,inactive,,inactive,,inactive,,inactive,inactive,,,11.8 µM (active),,,
CCCCN(CC)c1c([N+](=O)[O-])cc(C(F)(F)F)cc1[N+](=O)[O-],inactive,inactive,,inactive,,inactive,inactive,inactive,inactive,inactive,inactive,,,,,,
CCCOc1nn(C(=O)NS(=O)(=O)c2ccccc2C(=O)OC)c(=O)n1C,inactive,inactive,,inactive,,inactive,inactive,inactive,inactive,inactive,inactive,,,,,,
CCOP(=S)(OCC)SCCSCC,inactive,inactive,,inactive,,inactive,inactive,inactive,inactive,inactive,inactive,,,,,,
CCCOCC(=Nc1ccc(Cl)cc1C(F)(F)F)n1ccnc1,,inactive,,,,,,inactive,,,,53.2 µM (active),66.4 µM (active),12 µM (active),88.2 µM (active),85.7 µM (active),73.1 µM (active)
CN(C)C(=O)Nc1cccc(C(F)(F)F)c1,inactive,inactive,,inactive,,inactive,inactive,inactive,inactive,inactive,inactive,,,,,,
CCOC(=O)COc1cc(-c2nn(C)c(OC(F)F)c2Cl)c(F)cc1Cl,inactive,inactive,,inactive,,inactive,inactive,inactive,inactive,inactive,inactive,,,,,,
CC(COc1ccc(Oc2ccccc2)cc1)Oc1ccccn1 (centres undefined),,inactive,,inactive,,inactive,inactive,inactive,inactive,inactive,inactive,12.6 µM (active),,,,,
